From PubChem BioAssay (NCI)
This is part of a sample that, as a whole, favours compounds with a hit. Of some 83,000 tested, about 20% had one in any assay.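 Compound tested at a single concentration for 48 hours in 96-well plates; a percent growth value below 10 was scored as active.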 Unmarked numbers belong to inactive results. The source made the active and inactive calls.

system: RPMI-8226 leukemia; assay: NCI-60 one-dose screen, 48 h (100 = growth as untreated, 0 = no growth, -100 = all killed); conditions: 10 µM unless noted
Protocol: Growth inhibition of the RPMI-8226 human tumor cell line is measured as a screen for anti-cancer activity. Cells are grown in 96 well plates and exposed to the test compound for 48 hours. Compounds are tested at a single concentration, which is 10^-5 M for most compounds. The reported endpoint is percent growth (GI% or GIPRCNT), where numbers from 0 - 100% represent growth inhibition, and numbers from -100% - 0 represent cell death. For example, a value of 40 represents 60% growth inhibition. A value of 0 means no net growth occurred over the course of the experiment. A value of -40 indicates 40% of cells at the beginning of the experiment died by the end of the experiment. A value of -100 means all cells are dead at the end of the experiment.
NCI-60 Human Tumor Cell Lines Screen was performed using the standard one-dose NCI protocol, which is described in more detail at https://dtp.cancer.gov/discovery_development/nci-60/default.htm.
Compounds with GIPRCNT values below 10 were considered active. Activity score was based on GIPRCNT using the following formula: […]
Score is 0 for GIPRCNT values of 100 or above, 50 for GIPRCNT values of 0, and 100 for GIPRCNT values of -100.

SMILES | growth
COc1ccc(-c2nocc2-c2cccs2)cc1 | 124%
CN(C)CCNc1cc(-c2ccccc2)nc2ccccc12 | -8.18% (active)
FC(F)(F)c1cccc(Nc2nc(-c3ccccc3)nc3ncccc23)c1 | -39.8% (active)
CC[C@H](C)[C@@H](C(=O)OC)n1cc(CNC(=O)[C@@H](Cc2ccccc2)NC(=O)OCc2ccccc2)nn1 | 90.1%
COc1ccccc1CNC(=O)C1c2ccccc2C(=O)N(CC(C)C)C1c1cccs1 (stereo not given) | 2.15% (active)
O=c1c(-c2nc3ccccc3[nH]2)cc2ccccc2n1Cc1cn(Cc2ccccc2Cl)nn1 | 12.4%
Cn1c(=O)n(C)c2cc(CNCCNc3ccnc4cc(Cl)ccc34)ccc21 | 34.1%
O=C1c2cc(Cl)ccc2Oc2cc([N+](=O)[O-])ccc2N1c1ccc(F)cc1F | 87.6%
COc1cc(C#N)cc2[nH]c(=O)oc12 | 107%
COc1ccc(Cn2c(Br)c3c(c2-c2cc(OC)c(OC)c(OC)c2)CCc2sc(NC(C)=O)nc2-3)cc1 | 53.5%
O=C1Nc2ccccc2/C1=C/c1ccc[nH]1 | 97.6%
O=C(Nc1ccc(Br)cc1F)c1cc(F)ccc1O | -28.9% (active)
Cc1ccc2sc3c(NCCCNCCO)nc4ccccc4c3c(=O)c2c1 | -16.5% (active)
Nc1no[n+]([O-])c1-c1nnc2c(n1)-c1ccccc1C2=O | 18.1%
Cc1cc2c(c(C)c1Cl)C(=O)/C(=C/c1ccco1)O2 | 87%
Cc1ccc(N=NC2C(=O)N(c3ccc(Cl)cc3)N(c3ccc(Cl)cc3)C2=O)cc1 | 78.1%
O=c1c2cc(F)cc(Cl)c2sc2c(Cl)nc3ccccc3c12 | 115%
O=c1oc2ccc(F)cc2c(=O)n1-c1ccc(Br)cc1F | -22.3% (active)
COc1ccc(C2C3=C(COC3=O)N(CCO)c3cc4c(cc32)CCC4)cc1 (stereo not given) | 86.8%
O=c1c2cccc(F)c2sc2c(N3CCNCC3)nc3ccccc3c12 | 1.83% (active)

SMILES | growth
Cn1c(C(=O)c2cccc3ccccc23)nc2ccccc21 | 17.6%
O=C(Nc1ccc(Cl)cc1)c1cc2ccccc2cc1OP(=O)(O)O | -10.1% (active)
COc1cc(C(=O)NN=C2c3ccccc3-c3ccccc32)cc(OC)c1OC | 23%
CC1CCCCN1CCCNC(=O)c1ccc2c(c1)sc1nc(-c3ccc(F)cc3)cn12 (stereo not given) | 86%
C=CCN1C(=O)/C(=c2\sc3n(c2=O)NC2C(N=3)N(CC)C(=O)N2CC)c2ccccc21 (stereo not given) | 66.1%
Nc1ccc(-c2nc3cc(Oc4ccc(Oc5ccc6[nH]c(-c7ccc(N)cc7)nc6c5)cc4)ccc3[nH]2)cc1 | 101%
COc1ccc2sc(N(Cc3cccnc3)C(=O)c3ccc(C#N)cc3)nc2c1 | 64.4%
CCN(CC)c1cc(C)c2cc(NC(=O)c3cccc(OC)c3)ccc2n1 | 7.5% (active)
O=c1c(-c2nc3ccccc3[nH]2)cc2ccccc2n1Cc1cn(Cc2ccc(F)cc2)nn1 | 16.7%
O=c1oc2ccc(Cl)cc2c(=O)n1-c1cc(C(F)(F)F)cc(C(F)(F)F)c1 | -26% (active)
N#C/C(=C\c1c(-c2ccccc2)[nH]c2ccccc12)C(=O)c1ccccc1 | -0.917% (active)
O=c1oc2ccc(Br)cc2c(=O)n1-c1ccc(I)cc1F | -28.3% (active)
N[C@@H](CC/[N+]([O-])=N/O)C(=O)O | 101%
O=C(O)c1cn(C2CC2)c2cc(N3CCN(C(=O)C[n+]4ccccc4)CC3)c(F)cc2c1=O | 106%
CS(=O)(=O)Nc1ccc(C(=O)NC(C(=O)NO)c2ccc(-c3cccc(F)c3)cc2)cc1 (stereo not given) | 82.8%
CCCc1c(C)c2sc(=O)[nH]c2[nH]c1=O | 112%
Cn1c2c(c(=O)[nH]c1=O)NC1=C(C(=O)c3ccccc31)C1(C=C(O)c3ccccc31)N2 (stereo not given) | 105%
CCOc1ccc(-c2nonc2NC(=O)c2cccc(C)c2)cc1OCC | 9.09% (active)
COc1ccc(CCN2C(=O)CCSC2=S)cc1 | 8.09% (active)
COc1ccc(C2NCCc3c2[nH]c2ccccc32)cc1CN1CCN(c2ccc(F)cc2)CC1 (stereo not given) | -10% (active)
